According to PubChem BioAssay AID1347414 (National Center for Advancing Translational Sciences (NCATS), 2020):
Inconclusive results are not listed. Unmarked numbers belong to inactive results. Activity calls are given as the source filed them. Calls follow the shape of the dose curve; as a rule, active = well fitted inhibition curve with a large enough effect; inconclusive = small, poorly fitted or top-dose-only effect; inactive = no such curve, though single readings can be large or run the other way.

Assay: qHTS to identify inhibitors of the type 1 interferon - major histocompatibility complex class I in skeletal muscle: Secondary screen by immunofluorescence; also: nearly all actives have a fitted effect of over 70% in size;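 as to activity change, negative = inhibition: digitonin at 100 µM served as the cytotoxic control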
Conditions: C25cl48 myoblasts, IFN-b induced HLA-ABC immunofluorescence, 24 h, Viability; series mostly up to 49.8 µM; activity change, negative = inhibition: at the top concentration
Outline: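 Immortalized human myoblasts C25cl48 were stimulated with 4.0 ng/ml IFN-beta and exposed to an 11-point 1:3 compound titration, top 50 uM, for 24 h at 37 C. They were then fixed and immunostained for HLA-ABC, and quantified by laser scanning cytometry.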
% is scaled to controls: 0 for no effect and ±100 for the full control effect; potency is read from the fitted curve at half-maximal effect.

SMILES	activity change, negative = inhibition	Potency
CS[C@H]1SC[C@@H]2C(=O)N(C)[C@H](C(C)C)C(=O)OC[C@H](NC(=O)c3cnc4ccccc4n3)C(=O)N[C@H](C)C(=O)N(C)[C@H]1C(=O)N(C)[C@H](C(C)C)C(=O)OC[C@H](NC(=O)c1cnc3ccccc3n1)C(=O)N[C@H](C)C(=O)N2C	-4.37%	–
CC(C)c1c2cc(-c3ccnc(NC4CCC(NC5CCOCC5)CC4)n3)ccc2nn1C (configuration not stated)	-7.1%	–
C[C@H](NC(=O)/C(C#N)=C/c1cccc(Br)n1)c1ccccc1	–	12.9 µM (active)
COC1CC(C(=O)c2ccc3c(N)ncc(-c4ccc(-c5cnn(C)c5)cc4)c3n2)C1 (configuration not stated)	0.546%	–
C#Cc1cccc(Nc2ncnc3cc(OC)c(OCCCCCCC(=O)NO)cc23)c1	-3.83%	–
CN(C)c1ccc(C(=O)NCCCCCCC(=O)NO)cc1	6.5%	–
COc1ccc(-c2ccc3ncc4c(c3c2)n(-c2ccc(N3CCNCC3)c(C(F)(F)F)c2)c(=O)n4C)cn1	–	1.02 µM (active)
CCc1c(-c2ccccc2C)nc2c(C#N)c[nH]n2c1=O	–	inactive
COc1c(C)cnc(Cn2cnc3c(Cl)nc(N)nc32)c1C	-3.79%	–
CCN(CC)CCOc1ccc(Nc2ncc3cc(-c4c(Cl)cccc4Cl)c(=O)n(C)c3n2)cc1	–	9.13 µM (active)
CC1=C(CO)C(=O)O[C@@H]([C@@H](C)[C@H]2CC[C@H]3[C@@H]4C[C@H]5O[C@]56[C@@H](O)C=CC(=O)[C@]6(C)[C@H]4CC[C@]23C)C1	–	2.05 µM (active)
CC(C)c1c(-c2ccccc2)nc2c(C#N)c[nH]n2c1=O	7.47%	–
NS(=O)(=O)OC[C@@H]1C[C@@H](n2ccc3c(N[C@H]4CCc5ccccc54)ncnc32)C[C@@H]1O	11.7%	–
O=C(/C=C/c1cccc(S(=O)(=O)Nc2ccccc2)c1)NO	-0.722%	–
COc1cc(Nc2ncc(F)c(Nc3ccc4c(n3)NC(=O)C(C)(C)O4)n2)cc(OC)c1OC	-3.83%	–
CC(C)c1cnn2c(NCc3ccccc3)cc(N[C@@H](CO)[C@H](O)CO)nc12	9.25%	–
C=CC(=O)N1CC/C(=C\c2ccc(F)c([N+](=O)[O-])c2)C(=O)/C(=C/c2ccc(F)c([N+](=O)[O-])c2)C1	–	0.408 µM (active)
COC(=O)c1nc(Cl)c(Cl)nc1N	–	9.13 µM (active)
C[C@@]12O[C@@H](C[C@]1(O)CO)n1c3ccccc3c3c4c(c5c6ccccc6n2c5c31)CNC4=O	-15.3%	–

SMILES	activity change, negative = inhibition	Potency
Cc1[nH]c2ccccc2c1CCNCc1ccc(/C=C/C(=O)NO)cc1	-8.01%	–
COC(=O)C[C@](O)(CCCC(C)(C)O)C(=O)O[C@@H]1C(OC)=C[C@]23CCCN2CCc2cc4c(cc2[C@H]13)OCO4	25.5%	–
CC(C)CC(=O)Nc1n[nH]c2c1CN(C(=O)C1CCN(C)CC1)C2(C)C	-4.69%	–
COC(=O)N[C@@H](C)CNc1nccc(-c2cn(C(C)C)nc2-c2cc(Cl)cc(NS(C)(=O)=O)c2F)n1	3.67%	–
CC(C)(C)c1cnc(CSc2cnc(NC(=O)C3CCNCC3)s2)o1	1.09%	–
CCCOc1ccc2nc(NC(=O)OC)[nH]c2c1	-8.07%	–
Cc1cc(Nc2cc(NC(=O)c3c(Cl)cccc3Cl)ccn2)nc(N)n1	-8.56%	–
Cc1cc(O)c(-c2ccc([C@@H](C)CN(C)C)cc2)c2c1[nH]c(=O)c1sccc12	-26.3%	–
CNC(=O)c1ccc(Nc2ncc(C(F)(F)F)c(NCc3nccnc3N(C)S(C)(=O)=O)n2)cc1	-9.86%	–
COC(=O)Nc1nc2ccc(C(=O)c3ccc(F)cc3)cc2[nH]1	-16.8%	–
Fc1cccc(-n2cnc3c(NCc4nc5c(F)c(F)ccc5[nH]4)nc(N4CCOCC4)nc32)c1	-13.2%	–
Cc1ccc([N+](=O)[O-])cc1S(=O)(=O)N(C)/N=C/c1cnc2ccc(Br)cn12	0.361%	–
CC(=O)OCC(=O)[C@@]1(O)CC[C@H]2[C@@H]3CCC4=CC(=O)C=C[C@]4(C)[C@H]3[C@@H](O)C[C@@]21C	30%	–
NC(=O)c1cnc2[nH]ccc2c1NC1C2CC3C[C@H]1CC(O)(C3)C2 (some centres not stated)	-0.722%	–
CCOC(=O)N1CCN(/[N+]([O-])=N/Oc2ccc([N+](=O)[O-])cc2[N+](=O)[O-])CC1	–	14.5 µM (active)
CC(/C=C/C(=O)NO)=C\[C@@H](C)C(=O)c1ccc(N(C)C)cc1	-16.9%	–
Nc1nc(Nc2ccc(S(N)(=O)=O)cc2)nn1C(=O)c1c(F)cccc1F	-5.13%	–
C=C1C(=O)O[C@@H]2[C@H]3O[C@]3(C)CCC=C(C)CC[C@@H]12	–	8.14 µM (active)
